The source of these data is PubChem BioAssay (NCI).

Several values for one entry are separate records, joined by “and”; a condition that tells them apart may be missing. Equal entries are not always repeated. Compounds without any hit were thinned out: in the full panel of roughly 83,000, 20% have a hit.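 Method: cells in 96-well plates; compound added at one concentration; 48 h incubation; percent growth measured; values under 10 scored active.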 A number with no mark means an inactive call. Activity calls are given as the source filed them.

Common to all, as to assay: NCI-60 one-dose screen, 48 h (100 = growth as untreated, 0 = no growth, -100 = all killed)
In assay [1] the test system is RPMI-8226 leukemia. As to conditions: 10 µM unless noted.
Assay [2] has as its system OVCAR-8 ovarian. As to conditions: 10 µM unless noted.
Assay [3] deals with OVCAR-5 ovarian. Particulars: 10 µM unless noted.
The subject of assay [4] is OVCAR-4 ovarian. Particulars: 10 µM unless noted.
Assay [5] deals with SK-OV-3 ovarian. As to conditions: 10 µM unless noted.
For assay [6], the system named is HS 578T breast. Particulars: 10 µM unless noted.
Assay [7] concerns NCI/ADR-RES ovarian. Particulars: 10 µM unless noted.
Assay [8] deals with T-47D breast. As to conditions: 10 µM unless noted.
The subject of assay [9] is BT-549 breast. As to conditions: 10 µM unless noted.
For assay [10], the system named is MDA-MB-435 melanoma. Particulars: 10 µM unless noted.
For assay [11], the system named is SW-620 colon. Particulars: 10 µM unless noted.
Assay [12] relates to MCF7 breast.
Assay [13] deals with HCT-116 colon. Particulars: 10 µM unless noted.
The subject of assay [14] is KM12 colon. As to conditions: 10 µM unless noted.
The subject of assay [15] is OVCAR-3 ovarian. As to conditions: 10 µM unless noted.
For assay [16], the system named is HCC-2998 colon. Particulars: 10 µM unless noted.
Assay [17] concerns IGROV1 ovarian. As to conditions: 10 µM unless noted.

With `CO[C@H]1/C=C/O[C@@]2(C)Oc3c(C)c(O)c4c(O)c(c(/C=N/N5C(C)CN(Cc6ccccc6)CC5C)c(O)c4c3C2=O)NC(=O)/C(C)=C\C=C\[C@H](C)[C@H](O)[C@@H](C)[C@@H](O)[C@@H](C)[C@H](OC(C)=O)[C@@H]1C` (some centres not stated), the growth in [1] was 83.5%; in assay [2], 75.6%; in assay [3], 99.1%; in assay [4], 89.8%; in assay [5], 116%; in assay [6] it was 84.6%. The growth in assay [7] is -20.3% (active); in assay [8] it was 81.4%; in [9], 125%; in assay [10] it was 86.6%; in assay [11], 80.1%; in assay [12] (10 µM unless noted), 44.6%. For the same compound, the growth was 37.9% in assay [13] and 52.6% in assay [14].

`C[C@]12C[C@H](O)[C@H]3[C@@H](CCC4=CC(=O)CC[C@@]43C)[C@@H]1CC[C@@H]2C(=O)CO`: the growth was 0.491% (active) in assay [1]; 104% in [2]; 43.8% in assay [3]; 97.7% in assay [4]; 81.3% in [5]; 110% in assay [15]. The growth is 108% in assay [6]; -34.7% (active) in assay [7]; 92% in [8]; 103% in [10]; 99.1% in assay [11]; 101% in assay [12] (10 µM unless noted). Besides, the growth is 106% in [13] and 99.9% in assay [14].

On to `O=c1c(O)cccn1CCCNCCCN(CCCn1cccc(O)c1=O)CCCn1cccc(O)c1=O`, for which the growth in [1] was 131%; in assay [2] it was 114%; in [3], 94.7%; in assay [4], 101%; in [5], 97.3%; in [15], 103%. Further, the growth is 120% in [6]; 101% in assay [7]; 101% in [8]; 113% in assay [9]; 104% in [10]; 99.1% in assay [11]. The growth in [12] (10 µM unless noted) is 104%; in [13] it was 108%; in assay [16], 101%; in assay [14] it was 106%.

Regarding `NS(=O)(=O)c1ccc(NC2=C(Cl)C(=O)c3ccccc3C2=O)cc1`, the growth in assay [1] was 61.2%; in assay [2], 88.6%; in assay [3] it was 102%; in assay [5], 90.2%; in assay [17], 75.3%; in assay [15], 98%. Besides, the growth in [6] was 142%; in [7] it was 93.6%; in assay [8] it was -48.3% (active); in [9], 84.4%; in [10] it was 124%; in assay [11], 95%. Besides, the growth in [12] (10 µM unless noted) is 72.8%; in assay [13], 65%; in assay [14], 123%.

In the case of `COc1cc(C2CC(=O)Nc3c2cc(Br)c2ccccc32)cc(Br)c1OC` (configuration not stated), the growth in assay [1] was 43.3%; in [2], 31.7%; in assay [3] it was 76.2%; in assay [5] it was -15.1% (active); in assay [17] it was 26.7%; in assay [15], -13% (active). The growth in [6] was 39.6%; in assay [7], 6.65% (active); in [8], 4.99% (active); in assay [9] it was 60.7%; in assay [10], -29.6% (active); in [11] it was 17.6%. Further, the growth was 17.3% in assay [12] (10 µM unless noted), -5.31% (active) in assay [13], 90.9% in [16] and 6.63% (active) in assay [14].

`COc1ccc2[nH]cc(/C=C3/C(=O)Nc4ccc(F)cc43)c2c1`: the growth was 62.4% in [1]; 84.1% in assay [2]; 88.5% in assay [3]; 104% in [5]; 98.2% in [17]; 108% in assay [15]. Besides, the growth in assay [6] is 72.6%; in assay [7] it was 84.9%; in assay [8], 92.2%; in assay [9], 134%; in assay [10] it was 93.8%; in assay [11], 101%. In addition, the results for the growth in assay [12] (10 µM unless noted), in [16] and in assay [14] were 56.3%, 93% and 27%, respectively.

With `COc1ccc(C2=NNC(c3cc(Cc4ccc(O)c(C5CC(c6ccc(OC)cc6)=NN5)c4)ccc3O)C2)cc1` (configuration not stated), the growth is 26.9% in assay [1]; 28.8% in assay [2]; 112% in assay [3]; 93.9% in assay [5]; 35.5% in assay [17]; 68.6% in assay [15]. For the same compound, the growth is 43% in assay [6]; 33.7% in assay [7]; 50.3% in assay [8]; 58.1% in [9]; 12.1% in [10]; 30.3% in assay [11]. For the same compound, the growth is 26.1% in assay [12] (10 µM unless noted), 28.3% in [13] and 55.4% in assay [14].

In the case of `Cc1cc(C(=O)O)c(C)cc1C(=O)O`, the growth in [1] is 102%; in [2], 104%; in assay [3], 96%; in assay [5], 106%; in [17], 85.3%; in assay [15], 136%. Further, the growth in assay [6] was 122%; in [7] it was 105%; in [8], 104%; in [9], 103%; in assay [10], 113%; in [11] it was 114%. Moreover, the growth in assay [12] (10 µM unless noted) was 96%; in assay [13], 105%; in assay [16] it was 95.1%; in assay [14], 113%.

On to `c1ccc2c(c1)[nH]c1c2cc[n+]2cc3c(cc12)CCCC3`, for which the growth was 32.6% in assay [1]; 10.7% in assay [2]; 48.1% in [3]; 23.4% in assay [5]; 66.4% in assay [17]; 20.9% in assay [15]. The growth in assay [7] is 97.7%; in assay [8], -13.8% (active); in assay [9], 72.7%; in [10], 11.5%; in assay [11] it was 20.7%; in [12] (10 µM), -13.9% (active). For the same compound, the growth in [12] (100 µM) is -78.5% (active) and -87.5% (active); in assay [13], 14.7%; in assay [16], 24.6%; in assay [14], 26.4%.

With `COc1c(C)c2c(c(O)c1C/C=C(\C)CCC(=O)OCCN1CCOCC1)C(=O)OC2`, the growth is 16% in assay [1]; 16.9% in assay [2]; 36.8% in assay [3]; 31.4% in assay [5]; 13% in assay [17]; 36.1% in [15]. Further, the growth in assay [6] is 50.4%; in [7], 21.5%; in assay [8], 29.3%; in [9] it was 40.4%; in [10] it was 26.2%; in [11] it was 19.6%. The results for the growth in assay [13], in assay [16] and in [14] were 14%, 18.1% and 27.8%, respectively.
